This is a sample that favours compounds with a hit; in the whole collection about 4.6% have one here.
TIM10 inh: growth inhibitors of isogenic TIM10 control yeast, primary screen, counter-screen for tim10-1 yeast inhibitor project, luminescence, uHTS | hit rate 1.4% among 330,000 | inhibition, % at 10 µM | S. cerevisiae TIM10 strain growth, BacTiter-Glo luminescence, 24 h;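 active means inhibition of 40% or more at the single tested concentration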;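 further: wild-type TIM10 isogenic control strain grown at permissive 25 °C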
tim23-1 inh: growth inhibitors of tim23-1 mutant yeast, primary screen, luminescence, uHTS; hit rate 1.3% among 330,000; AID 463212, 2010; inhibition, % at 20 µM; S. cerevisiae tim23-1 growth, BacTiter-Glo luminescence, 24 h;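 active means growth inhibition of the mutant yeast at or above 50%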;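 further: temperature-sensitive mutant grown at 25 °C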
tim10-1 inh: growth inhibitors of tim10-1 mutant yeast, primary screen, luminescence, uHTS; S. cerevisiae tim10-1 ts strain growth, BacTiter-Glo, 24 h; inhibition, % at 20 µM; hit rate 2.2% among 330,000; AID 463190, 2010;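 active means inhibition of at least 40%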;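 further: mutant grown at 25 °C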
NLRP3 yeast inh: NALP3 inflammasome inhibitors in reconstituted yeast, primary screen, luminescence, uHTS; Yeast reconstituted NLRP3/ASC/caspase-1, beta-gal luminescence, 24 h; AID 2825, 2010; inhibition, % at 10 µM; hit rate 0.39% among 330,000;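 active means inhibition of 50% or more; inactive means inhibition below 50%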
SKKanGAS inh: S. pyogenes SKKanGAS growth inhibitors in kanamycin, primary screen, streptokinase expression inhibitor project, SKKanGAS strain, BacTiter-Glo luminescence. 6 h. hit rate 1.3% among 300,000. AID 1662, 2009. inhibition, % at 7.5 µM;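 active means mean replicate score, as percent of positive control median, at least 50; inconclusive means mean below 50 but one replicate at or above 50; inactive means mean and every replicate below 50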;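 further: strain carries kanamycin resistance gene driven by streptokinase promoter and grows in 40 µg/ml kanamycin; loss of luminescence reflects streptokinase promoter inhibition or plain growth inhibition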
PfHsp90 yeast 2: growth inhibition of PfHsp90-expressing yeast, primary screen, antimalarial PfHsp90 inhibitor project, S. cerevisiae, BacTiter-Glo luminescence, single point, set 2; BacTiter-Glo ATP, 48 h; yeast lacking PDR1 and PDR3 efflux regulators; inhibition, % at 9.4 µM; hit rate 0.32% among 310,000;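 active means every replicate shows inhibition above about 80%, whatever the replicate mean, limit read from the data; inconclusive means mean inhibition reaches the set limit but some replicate falls short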
Hits are given with their value; i = inactive; ? = inconclusive; nt = no result shown.

SMILES | TIM10 inh | tim23-1 inh | tim10-1 inh | NLRP3 yeast inh | SKKanGAS inh | PfHsp90 yeast 2
COc1cc(/C=C/C(=O)Nc2ccc(S(=O)(=O)Nc3onc(C)c3C)cc2)cc(OC)c1OC | nt | nt | nt | nt | nt | i
COc1ccc(-c2nc3cnccn3c2NCc2ccccc2)cc1SC1CCCCC1 | i | i | i | i | 55 | i
CC(C)CC(=O)NC(=S)N(Cc1ccccc1)Cc1ccccc1 | i | i | i | i | 54 | i
O=C(c1ccc(Br)o1)N1N=C(c2ccc(Cl)cc2)CC1c1ccco1 (configuration not stated) | i | i | i | i | 60 | i
O=C(O)CCCCCN1C(=O)/C(=C\c2cn(-c3ccccc3)nc2-c2cccs2)SC1=S | i | i | i | i | 91 | i
COc1cc(C(=O)NC(=S)Nc2ccc(NC(=O)c3ccco3)cc2)cc(OC)c1OC | i | i | i | i | 66 | i
CC(C)Oc1cccc(C(=O)NC(=S)N2CCN(c3ccc(C(F)(F)F)cc3[N+](=O)[O-])CC2)c1 | i | i | i | i | 97 | nt
Cc1ccc2c(c1)C(=O)N1[C@H]3c4cc(Cl)ccc4OC[C@@H]3[C@H](c3ccccc3)[C@]1(C)C(=O)N2 | i | i | i | i | nt | i
O=C(CSc1nc2ccccc2[nH]1)c1ccccc1F | i | i | i | i | i | i
CCC(=O)NC(c1ccc(OC)cc1)c1cc(Cl)c2cccnc2c1O (configuration not stated) | i | i | i | i | i | i
Cc1cc2n(n1)C(c1cn(-c3ccccc3)nc1C)Nc1ccccc1-2 (configuration not stated) | i | i | i | i | i | nt
CN1C(=O)/C(=C/c2ccccc2F)Sc2ccc(C(=O)N3CCCC3)cc21 | i | i | i | i | 71 | i
O=C(c1ccc(=O)[nH]c1)N1CCCc2ccccc21 | i | i | i | i | i | i
O=C(NC(=S)N1CCN(c2ccc(Cl)cc2[N+](=O)[O-])CC1)c1cccs1 | nt | nt | nt | nt | 71 | i
Cc1ccc2c(c1)sc(=NC(=O)C1CC1)n2C | i | i | i | i | i | i
CN(CC(=O)Nc1cccc(F)c1)C(=O)c1ccc(N2CCCCC2)c([N+](=O)[O-])c1 | i | i | i | i | i | i
c1ccc(Nc2nc(N3CCCCC3)nc(N3CCCCC3)n2)cc1 | i | i | i | i | 84 | i
Clc1ccccc1C(c1ccccc1)(c1ccccc1)n1ccnc1 | i | i | i | i | 50 | 90
N/C(=N\NS(=O)(=O)c1ccc(Cl)cc1)c1ccccn1 | i | i | i | i | i | i
N#Cc1ccc(-c2ccccc2)nc1SCC(=O)c1cc2ccccc2oc1=O | i | i | i | i | 109 | i
C/C(CC(=O)N1CCN(C=O)CC1)=N\NC(=O)c1cc2ccccc2cc1O | i | i | i | i | i | i
COc1nc(OC)nc(Oc2ccc(Cl)cc2[N+](=O)[O-])n1 | i | i | i | i | i | i
COc1ccc(-c2nc3ccccn3c2NC2CCCCC2)cc1SC1CCCCC1 | i | i | i | i | 83 | i
Fc1cc(F)c(C2SCCN2C(=S)Nc2cccc(C(F)(F)F)c2)c(F)c1 (configuration not stated) | i | i | i | i | 50 | i
COc1cccc(C(=O)NC(=S)N2CCN(c3ccc(C(F)(F)F)cc3[N+](=O)[O-])CC2)c1 | i | i | i | i | 70 | i
SMILES | TIM10 inh | tim23-1 inh | tim10-1 inh | NLRP3 yeast inh | SKKanGAS inh | PfHsp90 yeast 2
CCCCCCCCNC(=O)/C(C#N)=C/c1ccc2c(c1)OCCO2 | i | i | i | i | i | i
C#CC[N+](C)(C)CCCCCCCCCC | i | i | i | i | i | i
CCOc1c(OC(C)=O)ccc(/C=C/c2ccc3cccc(OC(C)=O)c3n2)c1[N+](=O)[O-] | i | i | i | i | 85 | i
O=C(CCc1ccccc1)Nc1ccc(S(=O)(=O)Nc2nccs2)cc1 | i | i | i | i | i | i
O=C(CCSc1ccccc1)N1CCCC1 | i | i | i | i | i | i
COc1ccc(CC(=O)Oc2ccc(C)cc2Br)cc1OC | i | i | i | i | i | i
